Measurements taken from PubChem BioAssay (EPA / NIEHS).
Results filed as inconclusive are left out. Calls of active or inactive are those of the source. Rule for the calls, unless noted: active = hit-call score of the fitted dose curve at least 0.9, where 1 is the maximum; inactive = score below 0.9.

Experiments:
[1] = molecular target: Oxysterols receptor LXR-alpha (Homo sapiens) (UniProt Q13133); test: ATG_LXRa_TRANS: Attagene TRANS-FACTORIAL HepG2 Assay for human Liver X Receptor alpha (LXRa) (AID 2282980; active = hit-call score of the fitted dose curve at least 0.9, where 1 is the maximum); conditions: HepG2 Attagene TRANS reporter, LXRa transactivation
Outline: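 Chemical-induced reporter mRNA measured by RT-PCR with fluorescent labelling and capillary electrophoresis after 24 h dosing of transiently transfected HepG2 cells expressing exogenous NR-Gal4 chimeras; increases scored against DMSO baseline.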

[2] = molecular target: Oxysterols receptor LXR-beta (Homo sapiens) (UniProt P55055); test: ATG_LXRb_TRANS: Attagene TRANS-FACTORIAL HepG2 Assay for human Liver X Receptor beta (LXRb) (AID 2282981; active = hit-call score of the fitted dose curve at least 0.9, where 1 is the maximum); conditions: HepG2 Attagene TRANS GAL4-LXRb reporter, mRNA
Outline: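 Multiplexed reporter assay, HepG2, 24 h dosing. Fluorescence of labelled RT-PCR products after capillary electrophoresis gives transcript level; positive fitting direction relative to DMSO.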

[3] = molecular target: Hepatocyte nuclear factor 4-alpha (Homo sapiens) (UniProt P41235); test: ATG_HNF4a_TRANS: Attagene TRANS-FACTORIAL HepG2 Assay for human Hepatocyte Nuclear Factor 4 alpha (HNF4a) (AID 2282982; active = hit-call score of the fitted dose curve at least 0.9, where 1 is the maximum); conditions: HepG2 HNF4a transactivation reporter, mRNA readout
Outline: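 Endpoint reflects transcriptional activation of a GAL4-UAS reporter by an HNF4a-GAL4 chimera in transfected HepG2 cells, 24 h post-dosing. Fluorescence from RT-PCR products separated by capillary electrophoresis; DMSO baseline.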

[4] = ATG_M_32_TRANS: Attagene TRANS-FACTORIAL HepG2 Assay for M32 Transcription Factor (Internal Marker) (AID 2282984; active = hit-call score of the fitted dose curve at least 0.9, where 1 is the maximum); conditions: HepG2 Attagene TRANS M32 internal marker reporter
Outline: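 Internal-marker readout from a multiplexed transcription reporter panel. HepG2 cells were transfected with GAL4-UAS reporter units, treated 24 hours, and reporter transcript levels determined by fluorescence after RT-PCR and capillary separation.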

[5] = molecular target: Transcriptional activator Myb (Homo sapiens) (UniProt P10242); test: ATG_Myb_CIS: Attagene CIS-FACTORIAL HepG2 Assay for human Myeloblastosis (Myb) Proto-Oncogene Transcription Factor (AID 2282986); conditions: HepG2 Attagene CIS-FACTORIAL Myb reporter transcription; actives raise or lower the signal
Outline: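 After 24 h of compound dosing, total RNA from transfected HepG2 cells is reverse-transcribed and the reporter sequences amplified, labeled and separated by capillary electrophoresis. Values come from bidirectional fitting against DMSO.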

[6] = molecular target: Nuclear respiratory factor 1 (Homo sapiens) (UniProt Q16656); test: ATG_NRF1_CIS: Attagene CIS-FACTORIAL HepG2 Assay for human Nuclear Respiratory Factor 1 (NRF1) Orphan Gene (AID 2282987); conditions: HepG2 NRF1 cis-element reporter, Attagene multiplex; actives raise or lower the signal
Outline: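 Measured: fluorescent reporter-specific RT-PCR products from transfected HepG2 cells, separated by capillary electrophoresis. Exposure lasted 24 h. Analysis used bidirectional curve fitting with DMSO as negative control.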

[7] = ATG_NFI_CIS: Attagene CIS-FACTORIAL HepG2 Assay for human Nuclear Factor I (NFI) (AID 2282989); conditions: HepG2 cis-regulatory reporter, NFI response element transcription; actives raise or lower the signal
Outline: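 HepG2 cells transiently transfected with cis-element-driven multiplexed reporter transcription units, dosed for 24 h. Reporter mRNA quantified by RT-PCR, fluorescent labelling, HpaI digestion and capillary electrophoresis; bidirectional fit versus DMSO baseline.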

[8] = molecular target: Myc proto-oncogene protein (Homo sapiens) (UniProt P01106); test: ATG_Myc_CIS: Attagene CIS-FACTORIAL HepG2 Assay for human Myelocytomatosis (Myc) Proto-Oncogene Transcription Factor (AID 2282990); conditions: HepG2, Attagene cis-reporter transcription factor activity; actives raise or lower the signal
Outline: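 Fluorescence intensity of reporter-specific cDNA fragments, separated by capillary electrophoresis, gives the signal. Transfected HepG2 cells carrying cis-promoter reporter constructs are incubated with compound for 24 h; DMSO serves as baseline.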

[9] = ATG_NF_kB_CIS: Attagene CIS-FACTORIAL HepG2 Assay for human Nuclear Factor Kappa B (NF-kB) (AID 2282991); conditions: HepG2 Attagene cis-factorial NF-kB reporter mRNA; actives raise or lower the signal
Outline: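 Fluorescence of labelled RT-PCR products separated by capillary electrophoresis gives reporter mRNA levels from transfected HepG2 cells exposed 24 h; values are fitted in both directions relative to DMSO.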

[10] = ATG_NRF2_ARE_CIS: Attagene CIS-FACTORIAL HepG2 Assay for human Nuclear Factor Erythroid 2 Related Factor 2 (NFR2) response to Antioxidant Response Elements (ARE) (AID 2282992); conditions: HepG2 Attagene ARE/NRF2 reporter, transcription factor activity; actives raise or lower the signal
Outline: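 Readout: reporter mRNA quantified by RT-PCR plus FAM-labelled primer extension, HpaI digestion and capillary electrophoresis, 24 h after dosing transfected HepG2 cells. Gain or loss of signal is fitted bidirectionally against DMSO baseline.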

[11] = ATG_M_06_TRANS: Attagene TRANS-FACTORIAL HepG2 Assay for M06 Transcription Factor (Internal Marker) (AID 2282983; active = hit-call score of the fitted dose curve at least 0.9, where 1 is the maximum); conditions: HepG2 Attagene TRANS M06 internal marker reporter
Outline: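 Background-control reporter readout: after 24 h chemical exposure of transiently transfected HepG2 (GAL4-UAS reporter units), mRNA quantified by RT-PCR with fluorescent labeling and capillary electrophoresis. Gain-of-signal fitting against DMSO baseline.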

[12] = molecular target: Nuclear receptor subfamily 4 group A member 2 (Homo sapiens) (UniProt P43354); test: ATG_NURR1_TRANS: Attagene TRANS-FACTORIAL HepG2 Assay for human Nuclear Receptor Related Protein 1 (NURR1) (AID 2282985; active = hit-call score of the fitted dose curve at least 0.9, where 1 is the maximum); conditions: HepG2 Attagene TRANS reporter, mRNA readout
Outline: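 Endpoint: reporter mRNA increase relative to DMSO. HepG2 cells transfected with reporter units, treated 24 h; RNA processed by RT-PCR, labelling, HpaI digestion and capillary electrophoresis.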

[13] = ATG_Oct_MLP_CIS: Attagene CIS-FACTORIAL HepG2 Assay for human Octamer-Binding Transcription Factor (Oct) (AID 2282993); conditions: HepG2 Attagene cis-factorial Oct reporter, mRNA; actives raise or lower the signal
Outline: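 HepG2 cells transiently transfected with cis-promoter-driven multiplexed reporter transcription units, dosed for 24 h. Reporter mRNA quantified by RT-PCR, fluorescent labelling, HpaI digestion and capillary electrophoresis; bidirectional fits versus DMSO baseline.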

[14] = molecular target: Cellular tumor antigen p53 (Homo sapiens) (UniProt P04637); test: ATG_p53_CIS: Attagene CIS-FACTORIAL HepG2 Assay for human p53 Transcription Factor (AID 2282994); conditions: HepG2 p53 cis-element reporter, Attagene mRNA; actives raise or lower the signal
Outline: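 Read-out: reporter mRNA by RT-PCR plus capillary electrophoresis with fluorescence detection. Human HepG2 liver cells carried transfected multi-reporter cis-element constructs, dosed 24 h. Gain or loss of signal fitted bidirectionally against DMSO control.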

[15] = molecular target: Bile acid receptor (Homo sapiens) (UniProt Q96RI1); test: ATG_FXR_TRANS: Attagene TRANS-FACTORIAL HepG2 Assay for Farnesoid X Receptor (FXR) (AID 2282979; active = hit-call score of the fitted dose curve at least 0.9, where 1 is the maximum;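 note: hits raise reporter mRNA above DMSO so AC50 marks FXR activation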); conditions: HepG2 Attagene TRANS FXR-GAL4 reporter transcription
Outline: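 Reporter transcripts from transfected HepG2 cells were measured 24 h after dosing, using RT-PCR with capillary electrophoresis of 6-FAM-labelled fragments. The read-out reflects activity of exogenous FXR-Gal4 chimera on GAL4-UAS units, with induction relative to DMSO.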

[16] = BSK_3C_TissueFactor: BioMAP Diversity Plus: 3C Assay for Tissue Factor Biomarker Activity (AID 2282997); conditions: BioMAP 3C HUVEC, tissue factor biomarker readout; actives raise or lower the signal
Outline: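 Tissue factor on primary human umbilical vein endothelium was read by ELISA 24 h after dosing, gain or loss relative to DMSO. Cytotoxicity ran alongside via SRB (0.1%, TCA-fixed, 560 nm).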

[17] = BSK_3C_uPAR: BioMAP Diversity Plus: 3C Assay for Urokinase-type plasminogen activator receptor (uPAR) Biomarker Activity (AID 2282998); conditions: BioMAP 3C HUVEC, uPAR biomarker ELISA; actives raise or lower the signal
Outline: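 Human umbilical vein endothelial primary cells were exposed to test chemical for 24 h. Cell-surface uPAR was then quantified by ELISA, and responses were fitted bidirectionally against DMSO as negative control and baseline.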

[18] = BSK_3C_VCAM1: BioMAP Diversity Plus: 3C Assay for Vascular cell adhesion molecule 1 (VCAM1) Biomarker Activity (AID 2282999); conditions: BioMAP 3C HUVEC, VCAM1 ELISA, cytokine-stimulated; actives raise or lower the signal
Outline: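 HUVEC primary cells, 24 h compound exposure; VCAM-1 by ELISA; gain/loss of signal fitted bidirectionally vs DMSO baseline.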

[19] = BSK_4H_Eotaxin3: BioMAP Diversity Plus: 4H Assay for Eotaxin 3 Biomarker Activity (AID 2283000); conditions: primary human endothelial cells (HUVEC); actives raise or lower the signal
Outline: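 Human umbilical vein endothelial cells (BSK_4H system) dosed with test chemical; Eotaxin-3 (CCL26) measured by ELISA 24 h after dosing. Bidirectional curve fitting relative to DMSO negative control as baseline.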

Measured: AC50

Sequence of Myc proto-oncogene protein (Homo sapiens) (P01106 whole entry, looked up, the tested form may be a part): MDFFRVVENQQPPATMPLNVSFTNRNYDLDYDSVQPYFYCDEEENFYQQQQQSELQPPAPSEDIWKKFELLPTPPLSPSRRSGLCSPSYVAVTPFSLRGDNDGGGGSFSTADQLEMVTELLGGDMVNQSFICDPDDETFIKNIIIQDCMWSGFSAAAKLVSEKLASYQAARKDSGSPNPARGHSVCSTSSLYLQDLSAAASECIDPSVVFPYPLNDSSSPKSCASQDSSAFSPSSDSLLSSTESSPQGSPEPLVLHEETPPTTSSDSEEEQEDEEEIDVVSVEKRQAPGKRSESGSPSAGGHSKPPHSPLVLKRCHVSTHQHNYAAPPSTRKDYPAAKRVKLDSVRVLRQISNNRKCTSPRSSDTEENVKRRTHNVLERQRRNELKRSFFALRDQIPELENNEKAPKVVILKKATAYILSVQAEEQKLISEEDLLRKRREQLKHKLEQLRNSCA
Sequence of Nuclear respiratory factor 1 (Homo sapiens) (Q16656 whole entry, looked up): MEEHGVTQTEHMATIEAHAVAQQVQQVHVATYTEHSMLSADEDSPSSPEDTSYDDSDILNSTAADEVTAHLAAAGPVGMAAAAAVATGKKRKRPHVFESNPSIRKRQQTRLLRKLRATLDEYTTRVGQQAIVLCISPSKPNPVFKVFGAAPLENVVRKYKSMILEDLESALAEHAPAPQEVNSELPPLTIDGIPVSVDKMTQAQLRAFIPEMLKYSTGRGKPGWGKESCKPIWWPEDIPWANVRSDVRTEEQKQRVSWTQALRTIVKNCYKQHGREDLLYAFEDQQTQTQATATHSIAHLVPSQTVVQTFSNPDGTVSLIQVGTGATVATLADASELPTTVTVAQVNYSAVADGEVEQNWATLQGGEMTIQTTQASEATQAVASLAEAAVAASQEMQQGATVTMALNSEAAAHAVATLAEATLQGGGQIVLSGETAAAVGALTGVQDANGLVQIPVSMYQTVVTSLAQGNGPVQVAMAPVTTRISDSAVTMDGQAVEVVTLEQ
Sequence of Hepatocyte nuclear factor 4-alpha (Homo sapiens) (P41235 whole entry, looked up, the tested form may be a part): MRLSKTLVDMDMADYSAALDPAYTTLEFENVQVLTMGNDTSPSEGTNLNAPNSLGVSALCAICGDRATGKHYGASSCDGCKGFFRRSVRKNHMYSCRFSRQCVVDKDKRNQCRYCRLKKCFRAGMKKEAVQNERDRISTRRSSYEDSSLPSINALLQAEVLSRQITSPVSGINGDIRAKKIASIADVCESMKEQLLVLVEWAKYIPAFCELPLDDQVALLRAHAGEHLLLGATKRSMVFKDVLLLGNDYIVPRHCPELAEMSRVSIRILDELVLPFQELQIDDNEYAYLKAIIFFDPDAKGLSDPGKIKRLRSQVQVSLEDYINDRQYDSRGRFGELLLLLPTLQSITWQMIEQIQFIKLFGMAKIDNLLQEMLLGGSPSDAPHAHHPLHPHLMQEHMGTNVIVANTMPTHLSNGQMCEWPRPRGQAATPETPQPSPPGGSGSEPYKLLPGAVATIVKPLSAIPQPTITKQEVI
Sequence of Oxysterols receptor LXR-beta (Homo sapiens) (P55055 whole entry, looked up, the tested form may be a part): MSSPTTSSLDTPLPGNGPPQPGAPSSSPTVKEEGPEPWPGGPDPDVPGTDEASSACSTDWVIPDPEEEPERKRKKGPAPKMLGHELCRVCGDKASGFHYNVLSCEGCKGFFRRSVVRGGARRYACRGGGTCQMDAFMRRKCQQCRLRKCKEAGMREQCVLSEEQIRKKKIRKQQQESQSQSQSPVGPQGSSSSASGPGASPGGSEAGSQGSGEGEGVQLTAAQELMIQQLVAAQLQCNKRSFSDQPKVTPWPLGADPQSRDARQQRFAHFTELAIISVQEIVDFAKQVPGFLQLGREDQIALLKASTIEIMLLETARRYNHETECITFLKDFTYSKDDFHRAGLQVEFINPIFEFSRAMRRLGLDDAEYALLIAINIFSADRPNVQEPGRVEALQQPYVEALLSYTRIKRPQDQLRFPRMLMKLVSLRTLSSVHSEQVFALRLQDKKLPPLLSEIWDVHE
Sequence of Transcriptional activator Myb (Homo sapiens) (P10242 whole entry, looked up): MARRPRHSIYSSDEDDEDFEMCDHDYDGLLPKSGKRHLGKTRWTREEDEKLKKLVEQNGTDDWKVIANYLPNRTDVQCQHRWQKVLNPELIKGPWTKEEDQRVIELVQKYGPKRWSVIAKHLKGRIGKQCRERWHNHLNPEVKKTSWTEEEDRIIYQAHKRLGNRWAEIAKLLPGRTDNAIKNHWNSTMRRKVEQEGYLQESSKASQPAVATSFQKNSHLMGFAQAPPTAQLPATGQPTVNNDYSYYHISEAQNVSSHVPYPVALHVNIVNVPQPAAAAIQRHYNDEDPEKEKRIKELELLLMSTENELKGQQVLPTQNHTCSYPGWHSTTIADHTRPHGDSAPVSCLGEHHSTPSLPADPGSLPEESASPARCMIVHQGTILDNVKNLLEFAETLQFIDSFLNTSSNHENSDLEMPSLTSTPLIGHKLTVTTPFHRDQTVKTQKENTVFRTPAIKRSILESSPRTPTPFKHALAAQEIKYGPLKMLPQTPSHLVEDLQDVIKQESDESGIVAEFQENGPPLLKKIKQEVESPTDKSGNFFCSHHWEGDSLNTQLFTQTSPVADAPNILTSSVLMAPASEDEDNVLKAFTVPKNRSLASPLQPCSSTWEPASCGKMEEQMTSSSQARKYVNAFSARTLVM
Sequence of Cellular tumor antigen p53 (Homo sapiens) (P04637 whole entry, looked up): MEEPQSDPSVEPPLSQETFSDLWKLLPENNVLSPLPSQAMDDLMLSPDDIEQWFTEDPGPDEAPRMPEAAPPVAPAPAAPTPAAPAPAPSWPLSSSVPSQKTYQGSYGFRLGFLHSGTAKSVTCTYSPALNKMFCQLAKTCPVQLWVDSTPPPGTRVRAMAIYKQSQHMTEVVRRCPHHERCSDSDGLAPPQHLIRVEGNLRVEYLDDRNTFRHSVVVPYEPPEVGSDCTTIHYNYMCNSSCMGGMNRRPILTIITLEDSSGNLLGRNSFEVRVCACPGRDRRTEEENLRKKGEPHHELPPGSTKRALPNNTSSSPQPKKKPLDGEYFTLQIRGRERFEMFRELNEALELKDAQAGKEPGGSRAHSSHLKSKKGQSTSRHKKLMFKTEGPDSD
Sequence of Nuclear receptor subfamily 4 group A member 2 (Homo sapiens) (P43354 whole entry, looked up): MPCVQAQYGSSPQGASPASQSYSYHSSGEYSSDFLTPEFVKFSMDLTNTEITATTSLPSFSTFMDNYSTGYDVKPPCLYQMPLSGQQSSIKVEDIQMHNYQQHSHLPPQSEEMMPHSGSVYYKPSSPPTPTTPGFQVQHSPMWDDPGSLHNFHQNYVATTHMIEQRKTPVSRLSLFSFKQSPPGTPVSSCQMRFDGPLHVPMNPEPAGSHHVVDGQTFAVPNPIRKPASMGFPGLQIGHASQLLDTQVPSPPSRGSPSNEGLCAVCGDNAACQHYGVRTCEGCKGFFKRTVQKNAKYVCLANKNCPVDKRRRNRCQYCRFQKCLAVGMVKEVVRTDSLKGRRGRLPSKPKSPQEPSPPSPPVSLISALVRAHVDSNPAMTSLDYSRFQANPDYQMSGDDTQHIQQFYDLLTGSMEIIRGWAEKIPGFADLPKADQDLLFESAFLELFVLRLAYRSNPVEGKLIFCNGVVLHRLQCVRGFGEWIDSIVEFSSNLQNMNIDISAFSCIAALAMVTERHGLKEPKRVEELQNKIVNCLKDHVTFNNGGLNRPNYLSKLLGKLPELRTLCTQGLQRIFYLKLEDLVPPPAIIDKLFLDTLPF
Sequence of Oxysterols receptor LXR-alpha (Homo sapiens) (Q13133 whole entry, looked up, the tested form may be a part): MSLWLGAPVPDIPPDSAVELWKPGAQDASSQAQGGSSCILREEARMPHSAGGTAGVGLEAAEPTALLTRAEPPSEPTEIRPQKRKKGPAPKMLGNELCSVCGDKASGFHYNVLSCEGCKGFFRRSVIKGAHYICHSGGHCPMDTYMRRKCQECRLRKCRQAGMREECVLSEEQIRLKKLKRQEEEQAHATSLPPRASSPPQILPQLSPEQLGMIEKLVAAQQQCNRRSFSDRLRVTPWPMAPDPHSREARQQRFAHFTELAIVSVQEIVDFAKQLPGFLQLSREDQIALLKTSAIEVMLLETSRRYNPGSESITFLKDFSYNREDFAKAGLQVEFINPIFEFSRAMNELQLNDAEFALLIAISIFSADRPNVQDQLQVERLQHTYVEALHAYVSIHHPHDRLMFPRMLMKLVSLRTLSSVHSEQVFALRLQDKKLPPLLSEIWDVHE
Sequence of Bile acid receptor (Homo sapiens) (Q96RI1 whole entry, looked up, the tested form may be a part): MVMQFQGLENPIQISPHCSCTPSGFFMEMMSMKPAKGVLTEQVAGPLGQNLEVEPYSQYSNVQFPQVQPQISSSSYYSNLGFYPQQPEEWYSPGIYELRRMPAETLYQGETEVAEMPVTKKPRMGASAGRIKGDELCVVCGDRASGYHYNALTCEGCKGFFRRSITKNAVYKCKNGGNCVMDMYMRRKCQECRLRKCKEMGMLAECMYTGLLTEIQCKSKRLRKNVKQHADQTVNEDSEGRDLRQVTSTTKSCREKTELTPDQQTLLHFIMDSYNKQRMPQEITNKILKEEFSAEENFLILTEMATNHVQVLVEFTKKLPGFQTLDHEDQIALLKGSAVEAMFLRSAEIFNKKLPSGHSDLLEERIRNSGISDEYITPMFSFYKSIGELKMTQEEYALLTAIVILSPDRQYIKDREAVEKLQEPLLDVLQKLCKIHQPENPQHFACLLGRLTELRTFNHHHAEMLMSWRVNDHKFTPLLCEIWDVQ

COCCCOCCCOC
inactive: [1] | [2] | [3] | [4] | [5] | [6] | [7] | [8] | [9] | [10]

CCc1ccc2c(c1)C(=O)c1ccccc1C2=O
not listed: [3] | [4] | [10] | [15] | [16] | [17] | [18] | [19]
inactive: all other assays above

Cc1ccc2c(c1)C(=O)c1ccccc1C2=O
active: [9] 6.48 µM | [10] 10.5 µM
not listed: [13] | [15] | [16] | [17] | [18] | [19]
inactive: all other assays above

CC1=CC[C@H](C(C)C)C=C1
inactive: [1] | [2] | [4] | [12] | [5] | [6] | [7] | [8] | [13] | [14]
active: [10] 27.7 µM

COc1ccc([C@@H]2CC(=O)c3c(O)cc(O[C@@H]4O[C@H](CO[C@@H]5O[C@@H](C)[C@H](O)[C@@H](O)[C@H]5O)[C@@H](O)[C@H](O)[C@H]4O)cc3O2)cc1OC
inactive: [15] | [11] | [5] | [6] | [7] | [8] | [10] | [13] | [14]

Nc1ccc2cc3ccccc3cc2c1
inactive: [1] | [2] | [11] | [4] | [12] | [5] | [6] | [7] | [8] | [13]
active: [10] 47 µM

CC(C)=CCC/C(C)=C\C#N
active: [10] 26.5 µM
not listed: [9] | [13] | [15] | [16] | [17] | [18] | [19]
inactive: all other assays above

O=C(Nc1ccccc1SSc1ccccc1NC(=O)c1ccccc1)c1ccccc1
active: [10] 29.2 µM | [16] 1.15 µM | [17] 9.54 µM | [18] 11.5 µM | [19] 20 µM
not listed: [11] | [15]
inactive: all other assays above

COc1ccc(C(Cl)=C(c2ccc(OC)cc2)c2ccc(OC)cc2)cc1
not listed: [10] | [15] | [16] | [17] | [18] | [19]
inactive: all other assays above

CC(C)c1ccc2c(C(C)C)cc(C(C)C)c(S(=O)(=O)O)c2c1
active: [12] 48 µM | [10] 25.9 µM
inactive: [15] | [4] | [5] | [6] | [7] | [8] | [14]

CC(C)(C)c1ccc(-c2ccc(C(C)(C)C)cc2)cc1
not listed: [9] | [12] | [14] | [15] | [16] | [17] | [18] | [19]
inactive: all other assays above

CCO[Si](CCCN=C=O)(OCC)OCC
not listed: [15]
inactive: all other assays above

c1ccc(-c2ccccn2)nc1
active: [19] 20 µM
not listed: [4] | [9] | [15]
inactive: all other assays above

Cc1ccccc1C
not listed: [15] | [16] | [17] | [18] | [19]
inactive: all other assays above

CN(C)c1ccc(C(=N)c2ccc(N(C)C)cc2)cc1
active: [4] 106 µM | [7] 0.162 µM | [13] 0.143 µM | [14] 29.4 µM
not listed: [15] | [16] | [17] | [18] | [19]
inactive: all other assays above

CC1OC1C1CCC2(C)OC2C1 (stereo unspecified)
active: [10] 100 µM
not listed: [9] | [11] | [15]
inactive: all other assays above

CC=C1CC2C=CC1C2 (stereo unspecified)
inactive: [1] | [2] | [4] | [12] | [5] | [6] | [7] | [8] | [14]
active: [9] 100 µM | [10] 45.9 µM

O=C(Cl)c1cc(C(=O)Cl)cc(C(=O)Cl)c1
active: [10] 158 µM | [16] 12.2 µM | [17] 10.2 µM | [18] 12.7 µM | [19] 25.8 µM
not listed: [1] | [2] | [3] | [6] | [12]
inactive: all other assays above

Cc1c(C)c([N+](=O)[O-])c(C(C)(C)C)c([N+](=O)[O-])c1C
inactive: [2] | [11] | [4] | [5] | [6] | [7] | [8] | [10] | [13] | [14]
active: [12] 9.67 µM
